Test results published in PubChem BioAssay (Tox21).
Records with an inconclusive call do not appear. Values without a mark were called inactive. The source made the active and inactive calls. Calls come from the whole dose curve.
% is set by controls: 0 for no effect and ±100 for the full control effect; potency is the fitted concentration of half-maximal effect.

Assay: p53 small molecule agonists, cell-based qHTS assay: qHTS cell viability counter screen (AID 1963581); note: nearly all actives have a fitted effect of over 45% in size
Conditions: p53RE-bla HCT-116 viability, ATP luminescence, 16 h; series mostly up to 66 µM; activity change, negative = cytotoxicity: at the top concentration
From the text: National Center for Advancing Translational Sciences [NCATS]
Division of Preclinical Innovation [DPI]
U.S. Environmental Protection Agency [EPA]
National Institutes of Environmental Health Sciences [NIEHS]
National Toxicology Program [NTP]
U.S. Food and Drug Administration [FDA]
p53, a tumor suppressor protein, is activated following cellular insult, including DNA damage and other cellular stresses. The activation of p53 regulates cell fate by inducing DNA repair, cell cycle arrest, apoptosis, or cellular senescence. The activation of p53, therefore, is a good indicator of DNA damage and other cellular stresses. The CellSensor p53RE-bla HCT-116 cell line (Invitrogen) contains a stably integrated beta-lactamase reporter gene under control of the p53 response elements. The activation of the reporter gene under culture conditions can be detected by fluorescence intensity. This cell line was used to screen the Tox21 compound library in a 1536-well plate format and to identify agonists that activate the p53 signaling pathway. The cytotoxicity of the Tox21 compound library against the p53 RE-bla HCT-116 cell line was tested in parallel by measuring the intra cellular ATP content in the same wells.
Tox21 Assay Protocol Summary:
The p53RE-bla cells were dispensed at 4,000 cells/5 ul/well in 1536-well black wall/clear bottom plates using a Multidrop dispenser. After the assay plates were incubated at a 37 C/5% CO2 incubator for 5 hours, 23 nL of compounds dissolved in DMSO, positive controls or DMSO only was transferred to the assay plate by a pin tool. The plates were incubated at 37 C for 16 hours. After 1 uL of LiveBLAzerTM B/G FRET substrate was added using a Flying Reagent Dispenser, the plates were incubated at room temperature for 2 hours, and fluorescence intensity was measured by an Envision plate reader. For cell viability readout that measures cytotoxicity, 4 ul/well of CellTiter-Glo reagent was added into the assay plates using a Flying Reagent Dispenser. After 30 min incubation at room temperature, the luminescence intensity in the plates was measured using a ViewLux plate reader.
With `CC(C)COC(=O)C(C)C` the “activity change, negative = cytotoxicity” value was 6.36%. For `CC(O)C#CC(C)O` (stereo not given), the “activity change, negative = cytotoxicity” value was -7.25%. For `CSc1c(Cl)c(Cl)c(Cl)c(Cl)c1Cl`, the “activity change, negative = cytotoxicity” value was 11%. For `CC(C)(C)C1CCCCC1=O` (stereo not given), the “activity change, negative = cytotoxicity” value was 24.1%. In the case of `C=C1CC[C@H](O)CC1=C/C=C1\CCC[C@]2(C)[C@@H]([C@H](C)/C=C/[C@H](C)C(C)C)CC[C@@H]12`, the “activity change, negative = cytotoxicity” value is reported as 6.98%. In the case of `C=C1C(=C/C=C2\CCC[C@]3(C)[C@@H]([C@H](C)/C=C/[C@@H](O)C4CC4)CC[C@@H]23)C[C@@H](O)C[C@@H]1O`, the “activity change, negative = cytotoxicity” value is reported as -18.6% [at 30.3 µM]. In the case of `CCCCCCCC/C=C\CCCCCCCC(=O)OC(CO)CO`, the “activity change, negative = cytotoxicity” value is reported as 5.9%. For `CCCc1nc(C)c2c(=O)[nH]c(-c3cc(S(=O)(=O)N4CCN(CC)CC4)ccc3OCC)nn12`, the “activity change, negative = cytotoxicity” value was 3.85% [at 30.3 µM]. With `CN(C)C(=N)N=C(N)N` the Potency was “inactive”. In the case of `C[Si](C)(C)O[Si](O)(O)O`, the “activity change, negative = cytotoxicity” value is reported as 8.43%. With `COc1ccnc(CS(=O)c2nc3cc(OC(F)F)ccc3[nH]2)c1OC` (stereo not given) the “activity change, negative = cytotoxicity” value was -15.9%. For `CO[C@]1(NC(=O)CSC(F)F)C(=O)N2C(C(=O)O)=C(CSc3nnnn3CCO)CO[C@H]21`, the “activity change, negative = cytotoxicity” value was -15.2% [at 30.3 µM]. In the case of `CO/N=C(/C(=O)N[C@@H]1C(=O)N2C(C(=O)[O-])=C(C[n+]3ccn4ncccc43)CS[C@H]12)c1nsc(N)n1`, the “activity change, negative = cytotoxicity” value is reported as -26.5% [at 30.3 µM]. With `C[N+]1(C)CCC(OC(=O)C(O)(c2ccccc2)C2CCCC2)C1` (stereo not given) the “activity change, negative = cytotoxicity” value was 20.8% [at 30.3 µM]. With `CC(C)(C)C(=O)CCc1ccc(Cl)cc1` the “activity change, negative = cytotoxicity” value was -1.23%. In the case of `Cc1ccc(N=Nc2c(O)c(C(=O)O)cc3ccccc23)c(S(=O)(=O)O)c1`, the “activity change, negative = cytotoxicity” value is reported as 3.57% [at 30.3 µM]. In the case of `CC1C2CC(CC2C2CCCC(O)C2)C1(C)C` (stereo not given), the “activity change, negative = cytotoxicity” value is reported as -4.27%. With `O=[N+]([O-])c1cccc(Cl)c1Cl` the “activity change, negative = cytotoxicity” value was 5.47%. In the case of `CCC(C)(C)OC`, the “activity change, negative = cytotoxicity” value is reported as 10.5%. In the case of `CCC(C)C(C)=O` (stereo not given), the “activity change, negative = cytotoxicity” value is reported as 4.98%. With `COC(=O)[C@H]1[C@H]2C[C@@H]3c4[nH]c5cc(OC)ccc5c4CCN3C[C@H]2C[C@@H](OC(=O)/C=C/c2ccc(O)c(OC)c2)[C@@H]1OC` the “activity change, negative = cytotoxicity” value was -1.07% [at 30.3 µM]. For `CCCCCCCCCCCCCCCCCC[N+](C)(C)C`, the Potency was 16.3 µM (active). For `CCCc1ccc(OC)cc1`, the “activity change, negative = cytotoxicity” value was -16.6%. For `CC(C)=CC=O`, the “activity change, negative = cytotoxicity” value was -6.61%. With `O=[N+]([O-])c1ccc(O)cc1C(F)(F)F` the “activity change, negative = cytotoxicity” value was -16.3%. For `CC(=O)Nc1ccc(/C=N/NC(N)=S)cc1`, the “activity change, negative = cytotoxicity” value was -8.79% [at 30.3 µM]. With `CC(=O)OCC=C(C)C` the “activity change, negative = cytotoxicity” value was -1.45% [at 30.3 µM]. For `O=C1NC2CCCCN2C12CCN(CCCN1c3ccccc3CCc3ccc(Cl)cc31)CC2` (stereo not given), the “activity change, negative = cytotoxicity” value was 39.5% [at 30.3 µM]. For `CC(=O)/C=C/C=C1/C2CCC(C2)C1(C)C` (stereo not given), the “activity change, negative = cytotoxicity” value was -8.13% [at 30.3 µM]. For `CCC(CC)CO`, the “activity change, negative = cytotoxicity” value was -6.79%. In the case of `Nc1cccc([N+](=O)[O-])c1`, the “activity change, negative = cytotoxicity” value is reported as 0%. In the case of `Cc1cc(O)c2c(O)c3c(O)cccc3cc2c1`, the “activity change, negative = cytotoxicity” value is reported as 6.11% [at 30.3 µM]. For `N#CCCNCCC#N`, the “activity change, negative = cytotoxicity” value was 3.26%. For `[Ca+2]`, the “activity change, negative = cytotoxicity” value was -2.09%. With `O=S(=O)(O)c1ccc(Nc2nc(Nc3ccc(/C=C/c4ccc(Nc5nc(Nc6ccc(S(=O)(=O)O)cc6)nc(N(CCO)CCO)n5)cc4S(=O)(=O)O)c(S(=O)(=O)O)c3)nc(N(CCO)CCO)n2)cc1` the “activity change, negative = cytotoxicity” value was 11.7% [at 30.3 µM]. For `CN(C/C=C/C#CC(C)(C)C)Cc1cccc2ccccc12`, the “activity change, negative = cytotoxicity” value was 1.7% [at 30.3 µM]. In the case of `NCCc1ccn[nH]1`, the “activity change, negative = cytotoxicity” value is reported as -10.4% [at 30.3 µM]. For `Oc1cc2c(cc1O)[C@H]1c3ccc(O)c(O)c3OC[C@@]1(O)C2`, the “activity change, negative = cytotoxicity” value was -5.4%. For `O=C(CCCN1CCC(O)(c2ccc(Cl)cc2)CC1)c1ccc(F)cc1`, the Potency was “inactive”. With `CN1CC(=O)N2[C@H](c3ccc4c(c3)OCO4)c3[nH]c4ccccc4c3C[C@@H]2C1=O` the “activity change, negative = cytotoxicity” value was -5.65% [at 30.3 µM].
